This is a sample that favours compounds with a hit; in the whole collection about 21% have one here.
MRP reversal – reversal of MRP1-mediated doxorubicin resistance, primary screen, H69AR cells, doxorubicin co-treatment; H69AR cells + 2 uM doxorubicin, CellTiter-Glo, 72 h; differential viability (reversal), % at 10 µM; 85,000 compounds, 0.04% hits;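 active = viability drop by adding the cancer drug above about 55%, with treated viability meeting a 40% cutoff, limit read from the data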;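 note: viability without doxorubicin minus viability with 2 µM doxorubicin for each compound; larger differential means the compound sensitizes cells more to doxorubicin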
CYP2C9 inh – blockers of cytochrome P450 2C9 activity – biochemical, luminescence, ADME assay, primary screen | 96,000 compounds, 20% hits | P11712 | inhibition, % at 5 µM | CYP2C9 Supersomes, luciferin-H conversion;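 active = blocking of liver enzyme CYP2C9 beyond about 50% at 5 µM, limit read from the data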
CYP2C19 act – human CYP2C19 activators, primary screen, biochemical, luminescence; activation factor at 5 µM; Cytochrome P450 2C19 (Homo sapiens), P33261; 96,000 tested, under 10 active; recombinant CYP2C19, luciferin-H EGE luminescence; hits give high values; 0 = fully inhibited enzyme, 1 = untreated enzyme;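 active = activation factor of at least 2 at 5 µM in the primary screen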;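 note: 0 = wells with 2.5 mM tranylcypromine and 1 = vehicle-only wells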
Target sequence (P33261 whole entry, looked up): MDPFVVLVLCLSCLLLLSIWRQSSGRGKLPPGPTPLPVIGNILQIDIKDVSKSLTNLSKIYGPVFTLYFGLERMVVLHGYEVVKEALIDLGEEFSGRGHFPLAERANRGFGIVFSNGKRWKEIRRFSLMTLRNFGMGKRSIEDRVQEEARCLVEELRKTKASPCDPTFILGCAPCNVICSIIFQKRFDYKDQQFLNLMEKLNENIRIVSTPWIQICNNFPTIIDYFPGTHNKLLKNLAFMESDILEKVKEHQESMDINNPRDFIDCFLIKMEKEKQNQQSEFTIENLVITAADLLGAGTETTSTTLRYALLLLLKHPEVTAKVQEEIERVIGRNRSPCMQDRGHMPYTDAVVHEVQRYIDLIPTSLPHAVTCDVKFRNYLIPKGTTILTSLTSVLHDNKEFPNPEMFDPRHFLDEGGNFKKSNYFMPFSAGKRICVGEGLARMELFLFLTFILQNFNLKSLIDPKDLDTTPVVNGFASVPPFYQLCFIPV
CYP2C9 act – human CYP2C9 activators, primary screen, biochemical, luminescence. 96,000 compounds, 1.4% hits. recombinant CYP2C9, luciferin-H conversion; hits give high values; factor 1 = untreated enzyme, 0 = blocked. Cytochrome P450 2C9 (Homo sapiens), P11712. activation factor at 5 µM;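 active = activation factor of 2 or more for CYP2C9 at a 5 µM dose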;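 note: 0 = sulfaphenazole-blocked wells and 1 = vehicle-only wells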
CYP2C19 inhib – blockers of cytochrome P450 2C19 activity – biochemical, luminescence, ADME assay, primary screen | inhibition, % at 5 µM | 96,000 compounds, 21% hits | CYP2C19 Supersomes, luciferin-H EGE luminescence, 30 min;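 active = CYP2C19 inhibition above a set limit at 5 µM in the primary screen, cut at about 50% in these data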;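 note: plate controls were negative control wells for no effect and 2.5 mM tranylcypromine positive control for full effect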
MRP1 act – H69AR viability gain despite doxorubicin, primary screen, MRP-1 activator project, H69AR cells, CellTiter-Glo | viability rescue | viability increase, % at 10 µM | 140,000 compounds, 0.61% hits | AID 799, 2007;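 active = viability gain under doxorubicin at or above a set limit, the compound median plus 3 SD, cut at about 4.7% in these data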;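 note: MRP-1 overexpressing cells given doxorubicin 25 µM after compound pretreatment; 18-22 h compound pretreatment then 72 h with doxorubicin before readout; 0% = doxorubicin-only wells and 100% = vehicle-treated cells without doxorubicin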
Active calls of the source: *.

Screening O=C(c1ccc(Cl)c(Cl)c1)N1CCC(=O)N(C(COCc2ccccc2)Cc2ccccc2)CC1 (configuration not stated) returned MRP1 act -4.
For CCOc1ccc(C(C(=O)NC2CCCC2)N(Cc2ccccc2)C(=O)c2nsc(Cl)c2Cl)cc1 (configuration not stated) the results were CYP2C9 inh 25, CYP2C19 act 0.9, CYP2C9 act 0.8, CYP2C19 inhib 8 and MRP1 act -5.
`COc1ccccc1CC(=O)N1CCN(c2ccccn2)CC1` gave MRP reversal 14, CYP2C9 inh -27, CYP2C19 act 0.4, CYP2C9 act 1.3, CYP2C19 inhib 58* and MRP1 act -2.
Screening CCOc1ccc(OCC)c(NS(=O)(=O)c2ccc3c(c2)CCN3C(=O)C2CCC2)c1 returned MRP reversal 13, CYP2C9 inh 79*, CYP2C19 act 0.7, CYP2C9 act 0.2, CYP2C19 inhib 33 and MRP1 act -3.
For Cc1ccc(N2C(=O)C(c3c(C)[nH]n(-c4ccccc4)c3=O)(C(F)(F)F)C3=C2CC(C)(C)CC3=O)cc1 (configuration not stated) the results were MRP reversal -7, CYP2C9 inh 41, CYP2C19 act 0.6, CYP2C9 act 0.6, CYP2C19 inhib 37 and MRP1 act 0.
`Cn1c(Cn2c(=O)sc3ccccc32)nnc1SCc1ccccc1F` gave MRP reversal 11, CYP2C9 inh 36, CYP2C19 act 0.5, CYP2C9 act 0.6, CYP2C19 inhib 52* and MRP1 act -1.
Screening O=C1CC(N2CCN(c3nc4ccccc4s3)CC2)C(=O)N1Cc1cccs1 (configuration not stated) returned MRP reversal 1, CYP2C9 inh 69*, CYP2C19 act 0.5, CYP2C9 act 0.3, CYP2C19 inhib 48 and MRP1 act -1.
CCOc1ccccc1NC(=O)N1CCCC(c2nc3c(nnn3Cc3ccc(C)cc3)c(=O)[nH]2)C1 (configuration not stated) was read as MRP reversal 20, CYP2C9 inh 6, CYP2C19 act 0.9, CYP2C9 act 0.9, CYP2C19 inhib 14 and MRP1 act 0.
`COC(=O)Nc1nc(C)c(C(=O)N(C)C)s1` gave MRP reversal 4, CYP2C9 inh -1, CYP2C19 act 1, CYP2C9 act 1, CYP2C19 inhib -1 and MRP1 act -1.
For O=C(CN(Cc1ccccc1)S(=O)(=O)c1ccccc1)N/N=C/c1ccccc1[N+](=O)[O-] the results were CYP2C9 inh 65*, CYP2C19 act 0.6, CYP2C9 act 0.3, CYP2C19 inhib 42 and MRP1 act -3.
`Cc1c(N(C(=O)Nc2ccccc2)C2=NCC(C)S2)c(=O)n(-c2ccccc2)n1C` (configuration not stated) gave MRP reversal 10, CYP2C9 inh 74*, CYP2C19 act 0.7, CYP2C9 act 0.3, CYP2C19 inhib 32 and MRP1 act 0.
`CN1CCN(c2ccc(S(=O)(=O)N3CCCCC3)cc2NC(=O)Cc2ccc(Cl)cc2)CC1` gave MRP1 act -4.
O=C(Nc1ccccc1C(=O)NCc1ccco1)c1ccccc1 was read as MRP reversal -3, CYP2C9 inh 74*, CYP2C19 act 0.5, CYP2C9 act 0.3, CYP2C19 inhib 54* and MRP1 act -1.
`COc1ccc(/C=c2/sc3n(c2=O)NC2(c4ccccc4)N(C)C(=O)N(C)C2(c2ccccc2)N=3)cc1` (configuration not stated) gave MRP reversal 12, CYP2C9 inh 60*, CYP2C19 act 0.6, CYP2C9 act 0.4, CYP2C19 inhib 40 and MRP1 act 2.
CS(=O)(=O)N(CC(=O)Nc1ccc2c(c1)OCCO2)Cc1ccc(Cl)cc1 was read as MRP reversal 6, CYP2C9 inh 5, CYP2C19 act 1, CYP2C9 act 0.9, CYP2C19 inhib 2 and MRP1 act -1.
O=C(Cc1c(F)cccc1Cl)Nc1ccon1 was read as MRP reversal 10, CYP2C9 inh 78*, CYP2C19 act 0.8, CYP2C9 act 0.2, CYP2C19 inhib 23 and MRP1 act 0.
`O=c1oc2ccccc2cc1-c1csc(NN=C2CCCCC2)n1` gave CYP2C9 inh 78*, CYP2C19 act 0.1, CYP2C9 act 0.2, CYP2C19 inhib 86* and MRP1 act 0.
Clc1ccc(CSc2nnc([C@@H]3CCCN3)o2)cc1Cl was read as MRP reversal 9, CYP2C9 inh 35, CYP2C19 act 0, CYP2C9 act 0.6, CYP2C19 inhib 100* and MRP1 act -1.
`CCOc1ccc(-c2nc(N)ncc2-c2ccc(OC)cc2)c(O)c1` gave MRP1 act -3.
Screening O=C(NCCc1nc2ccccc2[nH]1)c1ccc(F)cc1 returned MRP reversal -18, CYP2C9 inh 51*, CYP2C19 act 0.1, CYP2C9 act 0.5, CYP2C19 inhib 88* and MRP1 act -1.
For O=C(CCCC(=O)OCC(Cl)=C(Cl)Cl)Nc1ccccc1 the results were MRP1 act -2.
`Cc1ccccc1SCc1noc(C(=O)NC(C)C)c1C(=O)O` gave CYP2C9 inh 40, CYP2C19 act 0.9, CYP2C9 act 0.6, CYP2C19 inhib 13 and MRP1 act -1.
For O=C(CC1Oc2ccccc2NC1=O)NC1CC1 (configuration not stated) the results were MRP reversal 3, CYP2C9 inh -24, CYP2C19 act 0.9, CYP2C9 act 1.2, CYP2C19 inhib 14 and MRP1 act -1.
Screening CCCCC(=O)N/N=C/c1sccc1C returned MRP1 act -1.
`Cc1cccc(OCC(=O)Nc2ccccc2N2CCCCC2)c1` gave CYP2C9 inh 65*, CYP2C19 act 0.1, CYP2C9 act 0.3, CYP2C19 inhib 85* and MRP1 act -4.
For N#C/C(=C\c1cn(CCOc2ccccc2)c2ccccc12)C(=O)NCC1CCCO1 (configuration not stated) the results were CYP2C9 inh 92*, CYP2C19 act 0.4, CYP2C9 act 0.1, CYP2C19 inhib 58* and MRP1 act 0.
Screening Cc1ccc(-c2nc(CS(=O)CC(=O)NCCCN3CC(C)CC(C)C3)c(C)o2)cc1 (configuration not stated) returned MRP reversal 29, CYP2C9 inh 7, CYP2C19 act 0.9, CYP2C9 act 0.9, CYP2C19 inhib 5 and MRP1 act -3.
For Cc1ccc(N(C(C)C(=O)O)S(=O)(=O)c2c(C)n[nH]c2C)cc1 (configuration not stated) the results were MRP reversal 7, CYP2C9 inh 20, CYP2C19 act 0.9, CYP2C9 act 0.8, CYP2C19 inhib 11 and MRP1 act 1.
`O=C(C1COc2ccccc2O1)N1CCc2ccccc2C1` (configuration not stated) gave MRP reversal 30 and MRP1 act -3.
CC(C)NC(=O)c1c2c(nc3ccccc13)CCCC2 was read as MRP reversal -63 and MRP1 act -3.

From PubChem BioAssay
